The remaining activity is the signal under treatment as a percentage of the control signal.

For test [1], the system named is Aerobactin synthetase IucA (Klebsiella pneumoniae). Kind of test: inhibition of K. pneumoniae IucA enzyme – biochemical, Tocris library, absorbance (AID 1345561; call rule not given here;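 also: 100% = enzyme without compound and 0% = no enzyme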). To be noted: purified IucA enzyme assay, absorbance (OD) read-out; stronger effect = lower value;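 tested at 8 µM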.
Test [2] in a line: viability loss with induced miR-34 in A549 – imaging, A549 dox-inducible miR-34, nuclei and caspase counts, primary screen (AID 1347080;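 active = compounds whose cell count with miR-34 switched on is under 0.7 times the count with it off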). Conditions: A549 miR-34 inducible, Hoechst nuclei count, 48 h.
Test [3] can be described thus: galactose survival enhancers in mitochondrial complex I cybrids – cell-based, galactose medium, ATP luminescence, primary screen (AID 1645843).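 Also: positive z means more ATP and so rescue of galactose-driven cybrid death.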 To be noted: complex I mutant cybrid cells, 72 h, stronger effect = higher value.
Setting [4] is: stronger effect = lower value, cell number ratio, induced over uninduced.
Setting [5] is: measured here: relative caspase fold change +Dox/-Dox.
[6] abbreviates: measured here: total cells with miR-34 induction, stronger effect = lower value.
Setting [7] is: measured here: total cells without miR-34 induction.

The source made the active and inactive calls.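 The calls were made as follows, unless noted: active = z-score of at least 1.8 in each of two replicates, scored against plate mean and spread of sample wells; inactive = the rest.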

Turning to `CCN(CC)CC1CCN(c2ncc3ncnc(Nc4ccc(F)c(Cl)c4)c3n2)CC1`, in test [1], the remaining activity was 124% (inactive). Also, the fold change in test [2] (setting [4]) is 0.891 (inactive); in test [2] (setting [5]), 1.55. The values for the cell count in test [2] (setting [6]) and in test [2] (setting [7]) were 1440 and 1620, respectively. In addition, the z-score in test [3] was -0.675 (inactive).
Consider `OC(c1ccccc1)C1CCN(CCc2ccccc2)CC1` (centres undefined), for which the remaining activity in test [1] is 96.8% (inactive). The fold change was 0.917 (inactive) in test [2] (setting [4]) and 0.92 in test [2] (setting [5]). In addition, the cell count in test [2] (setting [6]) was 8660; in test [2] (setting [7]), 9440. For the same compound, the z-score in test [3] was -0.035 (inactive).
As to `O=C(Nc1cccc2cccnc12)c1ccc(N2C(=O)[C@@H]3[C@H](C2=O)[C@@H]2C=C[C@H]3C2)cc1`, in test [1], the remaining activity is 115% (inactive). Further, the fold change in test [2] (setting [4]) is 1 (inactive); in test [2] (setting [5]), 0.754. The cell count in test [2] (setting [6]) was 6560; in test [2] (setting [7]) it was 6550. Also, in test [3], the z-score was -0.025 (inactive).
Regarding `Nc1nc(Nc2ccccc2)nc2c1ncn2[C@@H]1O[C@H](CO)[C@@H](O)[C@H]1O`, the remaining activity in test [1] was 107% (inactive). Besides, the fold change in test [2] (setting [4]) was 0.978 (inactive); in test [2] (setting [5]) it was 0.752. Moreover, the cell count was 9880 in test [2] (setting [6]) and 10100 in test [2] (setting [7]). Also, the z-score in test [3] is -0.09 (inactive).
`COc1cc(COc2cc(N)c(Cl)cc2C(=O)CCC2CCN(CCNS(C)(=O)=O)CC2)cc(OC)c1`: the remaining activity in test [1] was 100% (inactive). Moreover, the fold change was 0.842 (inactive) in test [2] (setting [4]) and 1.5 in test [2] (setting [5]). Further, the figures for the cell count in test [2] (setting [6]) and in test [2] (setting [7]) were 3930 and 4660, respectively. In test [3], the z-score is -0.81 (inactive).
As for `CCCCCS(=O)(=O)CCCCCCCCCCn1c(-c2ccc(O)cc2)c(C)c2cc(O)ccc21`, in test [1], the remaining activity was 96.6% (inactive). The values for the fold change in test [2] (setting [4]) and in test [2] (setting [5]) were 1.01 (inactive) and 0.732, respectively. Besides, the cell count in test [2] (setting [6]) was found to be 1420; in test [2] (setting [7]), 1410. In test [3], the z-score is -0.685 (inactive).
With `CCc1cc(C(C)=O)c(O)cc1OCCCCCC(C)(C)c1nn[nH]n1`, the remaining activity in test [1] is 116% (inactive). Further, the fold change is 0.891 (inactive) in test [2] (setting [4]) and 1.51 in test [2] (setting [5]). Besides, the cell count in test [2] (setting [6]) amounted to 7060; in test [2] (setting [7]), 7920. In addition, the z-score in test [3] is -0.21 (inactive).
Turning to `CCCCC(=O)NCCc1c(Cc2ccccc2)[nH]c2ccccc12`, the remaining activity in test [1] was 108% (inactive). Also, the fold change is 0.933 (inactive) in test [2] (setting [4]) and 0.702 in test [2] (setting [5]). The cell count worked out at 6310 in test [2] (setting [6]) and 6770 in test [2] (setting [7]). Besides, the z-score in test [3] was 0.26 (inactive).
For the compound `c1ccc(CN2CCC3(CCc4ccccc43)CC2)cc1`, the remaining activity in test [1] is 97.3% (inactive). The figures for the fold change in test [2] (setting [4]) and in test [2] (setting [5]) were 0.952 (inactive) and 0.584, respectively. The cell count stood at 8830 in test [2] (setting [6]) and 9280 in test [2] (setting [7]). The z-score in test [3] is 0.76 (inactive).
Turning to `CCC(=O)NC1CCc2cccc(OC)c2C1` (centres undefined), in test [1], the remaining activity is 123% (inactive). Besides, the fold change in test [2] (setting [4]) was 1.01 (inactive); in test [2] (setting [5]), 0.925. The cell count in test [2] (setting [6]) was 8550; in test [2] (setting [7]), 8470. In addition, the z-score in test [3] is -0.165 (inactive).
As for `CCn1c(=O)[nH]c2ccccc21`, in test [1], the remaining activity was 111% (inactive). The fold change in test [2] (setting [4]) was 0.854 (inactive); in test [2] (setting [5]), 1.07. The cell count worked out at 7770 in test [2] (setting [6]) and 9100 in test [2] (setting [7]). In addition, the z-score in test [3] was -0.455 (inactive).
With `NCCCCCCCCCCNS(=O)(=O)c1cccc2c(Cl)cccc12`, in test [1], the remaining activity was 98.7% (inactive). The results for the fold change in test [2] (setting [4]) and in test [2] (setting [5]) were 0.827 (inactive) and 0.835, respectively. Besides, the cell count in test [2] (setting [6]) worked out at 5900; in test [2] (setting [7]), 7130. Moreover, the z-score in test [3] is -1.11 (inactive).
On to `c1cc2c(cc1C1CCCCC1)c1c3n2CCNC3CCC1` (centres undefined), for which the remaining activity in test [1] is 102% (inactive). The figures for the fold change in test [2] (setting [4]) and in test [2] (setting [5]) were 1.06 (inactive) and 1.07, respectively. The cell count in test [2] (setting [6]) worked out at 430; in test [2] (setting [7]), 406. In addition, the z-score in test [3] was -1.23 (inactive).
Take `C=CCNC(=O)c1cc([N+](=O)[O-])cc2c(=O)[nH]c(Nc3ccc(Cl)c(Cl)c3)nc12`: the remaining activity in test [1] is 116% (inactive). The fold change in test [2] (setting [4]) is 0.926 (inactive); in test [2] (setting [5]), 0.827. Moreover, the figures for the cell count in test [2] (setting [6]) and in test [2] (setting [7]) were 8840 and 9550, respectively. Besides, in test [3], the z-score was -0.09 (inactive).
Take `COc1ccc(NS(=O)(=O)c2ccc(I)cc2)cc1N1CCN(C)CC1`: the remaining activity in test [1] was 112% (inactive). Besides, the fold change in test [2] (setting [4]) is 0.956 (inactive); in test [2] (setting [5]), 0.589. Further, the cell count in test [2] (setting [6]) amounted to 6570; in test [2] (setting [7]), 6870. Besides, in test [3], the z-score was -0.545 (inactive).
Consider `CC(C)n1nnc2cc(C(=O)O)ccc21`, for which, in test [1], the remaining activity is 115% (inactive). Also, the fold change in test [2] (setting [4]) was 0.911 (inactive); in test [2] (setting [5]) it was 1.97. For the same compound, the results for the cell count in test [2] (setting [6]) and in test [2] (setting [7]) were 7770 and 8530, respectively. Further, in test [3], the z-score is 0.275 (inactive).
As to `COc1ccc2cccc(N3CCN(CCNC(=O)c4ccc(F)cc4)CC3)c2c1`, the remaining activity in test [1] is 104% (inactive). Besides, the fold change in test [2] (setting [4]) was 0.924 (inactive); in test [2] (setting [5]), 0.854. Also, the cell count in test [2] (setting [6]) was determined as 7720; in test [2] (setting [7]) it was 8360. In addition, the z-score in test [3] is -0.77 (inactive).
As to `CCS(=O)(=O)N1CCC[C@@H]2CN3CCc4cc(OC)ccc4[C@@H]3C[C@@H]21`, in test [1], the remaining activity was 87.2% (inactive). For the same compound, the values for the fold change in test [2] (setting [4]) and in test [2] (setting [5]) were 0.945 (inactive) and 0.859, respectively. Moreover, the results for the cell count in test [2] (setting [6]) and in test [2] (setting [7]) were 8340 and 8820, respectively. In addition, in test [3], the z-score was 0.46 (inactive).
Take `Cc1ccccc1N=C(N)Nc1ccccc1C`: in test [1], the remaining activity is 93.4% (inactive). Moreover, the fold change in test [2] (setting [4]) is 0.944 (inactive); in test [2] (setting [5]) it was 0.72. Also, the cell count in test [2] (setting [6]) came out at 8710; in test [2] (setting [7]), 9220. Further, in test [3], the z-score was -0.035 (inactive).

These data come from PubChem BioAssay.
